These results are taken from the supplement of paper PMC9477273.

The assay concerns DRIVER-selected RNA biosensor (aptazyme) pool. Nature of the assay: maximum fold change of ribozyme cleavage across biosensor pool versus no-compound control; higher = stronger biosensor response (ligand inhibits cleavage). The following applies: 10 µM. The procedure:
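CleaveSeq: a pool of resynthesized hammerhead-ribozyme RNA biosensors (sTRSV scaffold with randomized loops, 1,730 sequences) was T7-transcribed at 37 °C for 15-30 min with a single compound at 10 µM. Cleaved and uncleaved products were counted by NGS, and fold change of cleavage was computed against the DMSO-only condition. The value is the maximum fold change of cleavage over all biosensors in the pool. About 255 compounds were tested individually.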
Molecule `CN1CCN(Cc2csc3c2CCCC3)CC1` had a maximum fold change of 3.66. `Cc1ccc(CNC(=O)CN2CC(c3ccccc3)CC2=O)cc1` (centres undefined) came in with a maximum fold change of 3.05. `O=C(Cn1cnc2sc3c(c2c1=O)CCCC3)NCCCC(=O)N1CCC2(CC1)OCCO2` showed a maximum fold change of 2.67. Then `O=Cc1cn(Cc2ccc(F)cc2Cl)c2ccccc12`, with 3.
